USP30 block = inhibitors of human USP30 deubiquitinase. inhibition, % at 25 µM. 47,000 tested, 5.3% active. purified USP30, Ub-rhodamine cleavage fluorescence. Ubiquitin carboxyl-terminal hydrolase 30 (Homo sapiens), Q70CQ3
USP17 inh = inhibitors of human USP17 deubiquitinase; AID 1645855, 2021; inhibition, % at 50 µM; purified USP17, Ub-rhodamine cleavage fluorescence, 3 h; Ubiquitin carboxyl-terminal hydrolase 17-like protein 5 (Homo sapiens), A8MUK1; 47,000 tested, 6.5% active
USP28 block = inhibitors of human USP28 deubiquitinase | purified USP28, Ub-rhodamine cleavage fluorescence, 30 min | inhibition, % at 25 µM | 47,000 tested, 3% active
USP8 inh = inhibitors of human USP8 deubiquitinase; 47,000 tested, 4.2% active; purified USP8, Ub-rhodamine cleavage fluorescence, 30 min; AID 1645853, 2021; inhibition, % at 20 µM; Ubiquitin carboxyl-terminal hydrolase 8 (Homo sapiens), P40818
Target sequence (P40818 whole entry, looked up): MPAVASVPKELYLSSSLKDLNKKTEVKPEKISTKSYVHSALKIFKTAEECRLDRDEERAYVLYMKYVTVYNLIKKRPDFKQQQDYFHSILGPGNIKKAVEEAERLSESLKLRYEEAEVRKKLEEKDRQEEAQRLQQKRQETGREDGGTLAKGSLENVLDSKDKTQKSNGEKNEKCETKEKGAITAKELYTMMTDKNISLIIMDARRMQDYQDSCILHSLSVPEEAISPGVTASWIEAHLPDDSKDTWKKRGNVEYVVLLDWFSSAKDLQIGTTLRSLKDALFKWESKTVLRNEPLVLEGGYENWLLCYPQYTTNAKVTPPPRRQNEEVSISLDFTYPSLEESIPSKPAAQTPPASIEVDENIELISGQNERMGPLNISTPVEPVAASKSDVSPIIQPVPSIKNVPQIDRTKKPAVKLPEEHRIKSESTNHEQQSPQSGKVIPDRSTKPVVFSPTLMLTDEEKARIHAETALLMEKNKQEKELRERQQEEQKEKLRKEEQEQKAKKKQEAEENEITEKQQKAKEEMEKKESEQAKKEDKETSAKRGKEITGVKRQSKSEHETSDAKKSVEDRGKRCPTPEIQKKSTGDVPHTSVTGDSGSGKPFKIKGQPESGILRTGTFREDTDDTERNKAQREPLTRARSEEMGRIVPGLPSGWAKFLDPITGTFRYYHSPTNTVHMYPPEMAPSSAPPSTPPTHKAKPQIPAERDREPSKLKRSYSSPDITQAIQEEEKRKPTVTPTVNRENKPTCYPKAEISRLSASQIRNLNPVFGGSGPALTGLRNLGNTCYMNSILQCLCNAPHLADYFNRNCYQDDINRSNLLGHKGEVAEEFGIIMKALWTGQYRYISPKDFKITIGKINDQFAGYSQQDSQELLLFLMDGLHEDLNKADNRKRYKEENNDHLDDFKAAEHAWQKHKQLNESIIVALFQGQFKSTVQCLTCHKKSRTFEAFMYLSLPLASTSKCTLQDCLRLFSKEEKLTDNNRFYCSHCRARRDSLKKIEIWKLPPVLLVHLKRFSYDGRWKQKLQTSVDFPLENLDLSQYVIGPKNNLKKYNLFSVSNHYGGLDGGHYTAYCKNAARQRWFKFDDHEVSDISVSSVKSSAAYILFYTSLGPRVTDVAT
USP10 block = inhibitors of human USP10 deubiquitinase. inhibition, % at 20 µM. purified USP10, Ub-rhodamine fluorescence, 60 min. 47,000 tested, 1.1% active. AID 1645856, 2021
Numbers stand for hits; n = inactive; x = no result given. Sampled rows, rich in hits. Any-hit rate of the full collection: about 14%. Cut-off read from the data, not from the text of the source: active = inhibition above about 30%; inactive = the rest.

SMILES	USP30 block	USP17 inh	USP28 block	USP8 inh	USP10 block
O=c1ccc(-c2noc(-c3n[nH]c4ccccc34)n2)c[nH]1	n	n	n	56.0	n
CC(=O)c1ccc(OCCCC(=O)Nc2nc3c(C)cccc3s2)cc1	n	35.6	n	n	n
Cc1cccc2nnc(N3CCCC(C(=O)NCc4cccc(F)c4)C3)n12 (configuration not stated)	n	n	n	n	n
COc1ccc(NC(=O)C2CC(=O)Nc3c(-c4ccc(Cl)cc4)cnn32)c(OC)c1 (configuration not stated)	n	60	n	n	n
Cc1cccc(-n2c(=O)[nH]c3c(C(N)=O)nc(-c4ccccn4)nc32)c1	n	n	n	n	n
COCCN1C[C@H]2CN(C)c3ccccc3[C@@H]2N(C(=O)CC(C)C)CCC1=O	n	n	n	n	n
Cc1ccc(CNC(=O)c2cc(=O)nc3sc(N4CCCCCC4)nn23)cc1	31	n	n	n	n
N#Cc1ccc(NC(=O)NC(C(F)(F)F)C(F)(F)F)cc1	n	n	n	n	n
OC(/C=C/c1c[nH]c2ccccc12)C(F)(F)F (configuration not stated)	n	n	n	n	n
Cc1cc(=O)n(CC(=O)Nc2ccccc2F)c(N2CCCCC2)n1	n	n	n	n	n
COC(=O)c1cn(CC(=O)NCCOc2ccc(Cl)cc2)c2ccccc12	44.4	n	n	n	n
Cc1ccc(OCCn2c(=N)n(C(C)C)c3ccccc32)cc1	n	n	77.8	n	n
CN(C)C(Cc1ccccc1)C(=O)c1ccc2c(c1)NC(=O)CO2 (configuration not stated)	n	n	n	n	n
O=C(Cc1ccccc1)NCc1nc(-c2cccc(-c3ccn[nH]3)c2)no1	n	n	n	n	n
CC1=C(C(=O)N2CCCCC2)C(c2cccs2)n2c(nc3ccccc32)N1 (configuration not stated)	n	n	n	n	n
CC(=O)O[C@@H](C/C=C(\C)C(=O)O)[C@@H](C)[C@H]1C[C@H](OC(C)=O)[C@@]2(C)C3=CC[C@H]4C(C)(C)[C@H](O)CC[C@]4(C)C3=CC[C@]12C	62.3	55.8	45.4	n	52.0
CC(Sc1ncnc2nc[nH]c12)C(=O)Nc1ccc(Br)cc1F (configuration not stated)	n	n	n	73.6	n
CC(C)(C)NC(=O)CN1c2cccc3cccc(c23)S1(=O)=O	n	n	n	n	n
Cc1ccc(CNC(=O)c2cccc(N3C(=O)N4CCc5c([nH]c6ccccc56)[C@@]4(C)C3=O)c2)cc1	n	64	n	n	n
CC(C)=CCC/C(C)=C/CCC(C)(O)C1Cc2c(c3ccccc3[n+]([O-])c2C)O1 (configuration not stated)	30.3	n	n	n	n
CCCCNC(=O)c1cccc(Nc2cc(C)nc3nc(-c4cccnc4)nn23)c1	38	32	n	n	n
COC(=O)c1c(C(=O)OC)c(-c2ccccc2)n(C)c1-c1ccccc1	n	n	n	n	n
O=S(=O)(NCc1csc2ccc(Cl)cc12)c1cccc2cccnc12	n	n	n	38.4	n
Cc1cc(-c2csc(-c3cccc(F)c3)n2)c(C)n1-c1ncn[nH]1	n	n	n	n	n
O=C(Nc1ccc2c(c1)OCO2)C(=O)c1cn(CC(=O)N2CCCCC2)c2ccccc12	n	n	n	n	n
SMILES	USP30 block	USP17 inh	USP28 block	USP8 inh	USP10 block
Cc1ccc(N2C(=O)c3ccc(-c4ccco4)n3CC2(C)C(=O)NC2CCCC2)cc1 (configuration not stated)	n	n	n	n	n
COc1cc(Cn2nnc3ccccc32)cc(Br)c1O	n	n	38	n	n
CCOc1ccccc1CN1CCC(N2CCc3ccccc3C2)CC1	n	n	n	n	n
O=C(NCCc1ccco1)c1ccc(N2CCOc3ccccc32)s1	47	57	n	n	n
CCCn1c(=N)n(CC(C)O)c2ccccc21 (configuration not stated)	n	n	n	n	n
Cc1ccc(Cc2nc(-c3ccc(=O)[nH]c3)no2)cc1	n	n	91.2	n	n
Cc1cccc(NC(=O)Cn2cc(C(=O)N3CCCC3)c(=O)c3ccc(C)nc32)c1	n	n	n	n	n
OC1(c2cccnc2)CCN(Cc2ccccc2F)CC1	n	n	n	n	n
CC(C)COc1ccc(C(=O)N/C(=C/c2ccc3c(c2)OCO3)C(=O)O)cc1	36.5	x	n	n	n
COC(=O)c1ccc(CNC(=O)COC(=O)c2cc(-c3ccccc3)nc3ccccc23)cc1	47	n	n	n	n
O=C(NCCn1ncc2c(N3CCCCC3)ncnc21)c1ccccc1	n	n	n	n	n
CNc1cc(C)nc(C2CN(C(=O)c3ccc4n[nH]nc4c3)CCO2)c1 (configuration not stated)	n	n	n	n	n
CN1C[C@H]2CCN(C(=O)NCCc3c[nH]c4ccccc34)C[C@H]21	n	n	n	n	n
CCN1CCN(c2ccc(C(=O)OC)cc2NC(=O)c2sc3cc(Cl)ccc3c2Cl)CC1	48	n	n	n	n
COc1ccccc1/C=C/C(=O)Nc1nc2n(n1)C(c1ccc(Cl)cc1)CC(=O)N2 (configuration not stated)	39	44	n	n	n
O=S(=O)(Nc1ccccc1Cc1ccccc1)c1ccc(F)cc1	38.2	36.0	n	n	n
N#Cc1c2ccc(OCc3ccc(Br)cc3)cc2n2ccccc12	n	n	n	n	n
COc1ccccc1-c1cnn2c1NC(=O)CC2C(=O)Nc1ccc(C)cc1C (configuration not stated)	n	n	n	n	n
Cc1cccc(NC(=O)CN2C(=O)CC(c3ccccc3)=Nc3ccccc32)c1C	33.7	n	n	n	n
CNc1nc(C2CCN(S(=O)(=O)c3ccc(C)c(F)c3)C2)nc2c1CN(C(C)=O)CC2 (configuration not stated)	n	n	n	n	n
Cc1cc2nc(N3CCCCC3C)c3ccccc3n2n1 (configuration not stated)	n	n	n	n	n
Cc1ccc(NC(=O)c2cnn3c2NC(C(=O)O)=CC3/C=C/c2ccccc2)cc1 (configuration not stated)	n	n	n	34.3	n
c1ccc(CN2CCC[C@H]2c2nc(-c3ccc(-c4cncnc4)nc3)no2)nc1	n	n	n	n	n
CCCn1nnc2cc(S(=O)(=O)N3CCCC(C(=O)NCCc4ccco4)C3)ccc21 (configuration not stated)	n	39.3	n	n	n
O=C(CCC(=O)N1CC=C(c2ccccc2)N1)N1CCC(c2nc3ccccc3o2)CC1	n	n	n	n	n
C[C@]12C(=O)N(c3ccccc3C(=O)NCCc3ccccc3)C(=O)N1CCc1c2[nH]c2ccccc12	n	41	n	n	n

Screens: PubChem, Buhrlage Lab, Dana-Farber Cancer Institute and Novartis Institutes for BioMedical Research (Cambridge, Mass)
